Assay outcomes from PubChem.
Hits are enriched below; roughly 9.8% of the tested compounds scored in any of these assays.
CBFb RUNX1 block – qHTS Assay for Compounds Blocking the Interaction Between CBF-beta and RUNX1 for the Treatment of Acute Myeloid Leukemia. 230,000 tested, under 10 active. AID 1477, 2009. Potency, µM (titrated, usually from 59.8 µM), inactives show at the highest dose activity, negative = inhibition, hits mostly inhibitors. AlphaScreen CBFb-His/RUNX1-biotin binding, biochemical. Runt-related transcription factor 1 (Homo sapiens) + Core-binding factor subunit beta …; active = well fitted curve in the direction sought with a large enough effect; inconclusive = small, poorly fitted or top-dose-only effect, or another doubt; inactive = no such curve, though single readings can be large; an effect the other way counts as inactive or inconclusive; note: % of control where 0% means no effect
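His-tagged CBF-beta and biotinylated RUNX1 (30 nM each) were premixed 20 min at room temperature, exposed to compound for 15 min, then given nickel-chelate and streptavidin AlphaScreen beads (50 ng each). After 90 min, AlphaScreen signal was read.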
ALDH1A1 block – qHTS Assay for Inhibitors of Aldehyde Dehydrogenase 1 (ALDH1A1); Purified ALDH1A1, NADH fluorescence, propionaldehyde substrate; Potency, µM (doses to about 75.3 µM), for inactives: top-dose activity, negative = inhibition, hits mostly inhibitors; 7.3% of 220,000 active;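 note: potency is the fitted concentration of half-maximal effect; plate controls were no enzyme wells and a reference inhibitor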
HTT ATP protect – qHTS Multiplex Assay to Identify Dual Action Probes in a Cell Model of Huntington: Cytoprotection (ATP) | PC12 HTT-Q103 induced, cytoprotection, ATP luminescence, 40 h | Potency, µM (doses to about 56.4 µM), without a hit: cytoprotection (ATP increase), usual class: activators | 0.14% of 230,000 active | AID 1471, 2008; active = well fitted curve in the direction sought with a large enough effect; inconclusive = small, poorly fitted or top-dose-only effect, or another doubt; inactive = no such curve, though single readings can be large; an effect the other way counts as inactive or inconclusive; note: potency is the fitted concentration of half-maximal effect; % of control where 0% means no effect; nearly all actives have a fitted effect of over 45% in size
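Quantitative HTS on tebufenozide-induced (100 nM) PC12 cells expressing HTTQ103 exon 1–GFP; compounds tested as a concentration series; survival measured via cellular ATP.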
JMJD2E inh – qHTS Assay for Inhibitors of Human Jumonji Domain Containing 2E (JMJD2E); Potency, µM (top dose mostly 57.1 µM), without a hit: top-dose activity change, negative = inhibition, hits mostly inhibitors; JMJD2E catalytic domain, FDH-coupled NADH fluorescence (FDH is formaldehyde dehydrogenase); Lysine-specific demethylase 4E (Homo sapiens), B2RXH2; AID 2147, 2009; 1.6% of 230,000 active;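 note: potency is the fitted concentration of half-maximal effect; 0% = wells with enzyme and -100% = buffer wells without enzyme; nearly all actives have a fitted effect of over 50% in size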
Target sequence (B2RXH2 1-337 limits assumed): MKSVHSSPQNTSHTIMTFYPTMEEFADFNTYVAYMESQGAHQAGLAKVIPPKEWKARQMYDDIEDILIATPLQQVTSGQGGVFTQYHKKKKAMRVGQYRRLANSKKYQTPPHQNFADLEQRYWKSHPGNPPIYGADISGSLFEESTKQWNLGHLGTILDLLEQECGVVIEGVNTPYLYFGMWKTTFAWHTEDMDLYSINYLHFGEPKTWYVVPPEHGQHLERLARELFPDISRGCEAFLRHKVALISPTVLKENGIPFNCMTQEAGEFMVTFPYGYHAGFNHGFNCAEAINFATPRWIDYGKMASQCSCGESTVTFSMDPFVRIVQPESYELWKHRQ
HPGD block – qHTS Assay for Inhibitors of HPGD (15-Hydroxyprostaglandin Dehydrogenase). 15-hydroxyprostaglandin dehydrogenase [NAD(+)] (Homo sapiens), P15428. purified HPGD, NADH fluorescence kinetic, PGE2 substrate. Potency, µM, inactives show at the highest dose activity change, negative = inhibition, actives largely listed as inhibitors. 4.3% of 150,000 active. AID 894, 2007; note: potency is the fitted concentration of half-maximal effect; % is set by controls: 0 for no effect and ±100 for the full control effect
Target sequence (P15428 whole entry, looked up): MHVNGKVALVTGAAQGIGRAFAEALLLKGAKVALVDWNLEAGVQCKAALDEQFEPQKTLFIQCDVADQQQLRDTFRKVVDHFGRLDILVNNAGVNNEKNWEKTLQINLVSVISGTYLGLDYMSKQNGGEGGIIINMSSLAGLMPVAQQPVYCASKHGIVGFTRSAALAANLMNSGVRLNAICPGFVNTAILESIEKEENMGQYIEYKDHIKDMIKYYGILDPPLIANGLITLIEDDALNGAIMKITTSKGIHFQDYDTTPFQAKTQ
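NADH formation kinetics: reaction with 30 uM PGE2 and 1 mM NAD+ (final), 20 nM enzyme, Tris-HCl pH 8 with Tween 20, after 15 min compound preincubation at room temperature. Fluorescence change, last versus first of five reads.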
HTT aggregate – qHTS Multiplex Assay to Identify Dual Action Probes in a Cell Model of Huntington: Aggregate Formation (GFP). PC12 HttQ103-GFP aggregates, Acumen cytometry, 40 h. 1.1% of 220,000 active. Potency, µM (titrated, usually from 46.1 µM), inactives show top-dose activity change, negative = inhibition, usual class: inhibitors; active = well fitted curve in the direction sought with a large enough effect; inconclusive = small, poorly fitted or top-dose-only effect, or another doubt; inactive = no such curve, though single readings can be large; an effect the other way counts as inactive or inconclusive; note: potency is the fitted concentration of half-maximal effect; % is set by controls: 0 for no effect and ±100 for the full control effect; nearly all actives have a fitted effect of over 60% in size
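Multiplexed with ATP-based cell death, this channel scores GFP aggregates in PC12 cells expressing inducible HTTex1-Q103-GFP. Induction used 100 nM tebufenozide; compounds were tested in concentration series.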
An asterisk follows results filed as active; ? = inconclusive; nt = no result shown; ! = not confirmed by another sample; [ ] = remark or other dose. Unless noted, calls come from the whole dose curve; as a rule, active = well fitted inhibition curve with a large enough effect (not every such curve was filed as active); inconclusive = small, poorly fitted or top-dose-only effect, or another doubt; inactive = no such curve, though single readings can be large or run the other way.

SMILES	CBFb RUNX1 block	ALDH1A1 block	HTT ATP protect	JMJD2E inh	HPGD block	HTT aggregate
COc1ccc(C=NCC2COc3ccccc3O2)cc1OC (stereo not drawn)	-1.7%	?	5.2%[10 µM]	-2.0%	-18.9%	-1.4%
COCCOc1cc(-n2ccnc2SC)c(Cl)cc1Cl	4.3%	20.9%	38.1%[10 µM]	-2.4%	-6.8%	-0.9%
C/C(=C(/CCO)SSC[C@@H]1CCCO1)N(C=O)Cc1cnc(C)nc1N	-6.1%[21.7 µM]	0.9%[20.9 µM]	1.4%[40.3 µM]	-0.5%[25.5 µM]	-0.3%	nt
O=C1[C@H]2[C@H](ON3CCCC[C@H]23)C(=O)N1c1ccc(Cl)cc1	?	-3.2%	-15.1%	3.4%	nt	18.0%
O=C(Nc1ccccc1)N1CC[C@@]2(CCCN(C(=O)c3ccncc3)C2)C1	nt	0.8%	-7.4%	nt	-4.5%	nt
Cn1c(SCc2nnc(-c3ccccc3)o2)nc2ccccc21	-2.9%	12.6µM*	-5.5%	-19.8%	nt	1.1%
Cc1ccc(NC(=S)N2CCC(N(C)CC3CCCO3)CC2)cc1 (stereo not drawn)	1.1%	9.3%	-5.0%	4.4%	nt	-22.0%
COc1ccc(-n2c(SCC(=O)C(C)(C)C)nc3ccsc3c2=O)cc1	0.3%	-11.7%	-52.9%	10.6%	nt	10.5%
CC1(C)CC(=O)C=C(NNC(=O)C2CCCCC2)C1	3.7%	12.6µM*	2.0%[10 µM]	-2.2%	14.7%	-3.2%
C=CCN(CC(=O)NC1CCS(=O)(=O)C1)S(=O)(=O)c1ccccc1C(F)(F)F (stereo not drawn)	2.0%	11.6%	0.6%	-5.8%	nt	3.1%
NC(=S)N/N=C/c1ccccc1OCCSc1ccc(Cl)cc1	2.3%	-6.1%	-97.9%[10 µM]	3.3%	35.5µM*	?
Cc1ccc(-c2nnn(CC(=O)N(Cc3ccco3)C(C(=O)NC(C)(C)C)c3cccs3)n2)o1 (stereo not drawn)	4.1%	28.2µM*	-11.3%[10 µM]	-5.4%	-2.6%	17.8%
Nc1ccc(N2CCN(c3ccc(F)cc3)CC2)cc1	?	22.4µM*	-21.5%	-24.2%	nt	?
COc1ccc(-c2csc(NC(=S)NC(=O)c3cccs3)n2)cc1OC	-11.1%	11.2µM*	-59.9%	-16.7%	nt	-26.9%
CCOc1cccc(=O)c2c(C)n(Cc3ccco3)c(C)c12	3.0%	2.24µM*	0.5%	1.5%	?	10.3%
O=C(c1ccco1)N1CCC2(CC1)CCN(c1cccc(-c3ccccc3)c1)CC2	nt	28.2µM*	?	nt	-19.4%	nt
O=C(O)CSCC(=O)N1CCN(S(=O)(=O)c2cc(Cl)cc(Cl)c2)CC1	2.9%	nt	6.1%[10 µM]	0.9%	nt	-1.4%[9.22 µM]
Nc1ccc(C(=O)NCC(=O)O)cc1	?	0.5%	3.16µM*!	?	-11.9%	-9.9%[20.6 µM]
CCN(CC)S(=O)(=O)c1cc(C(=O)Nc2cccnc2)ccc1Cl	6.3%	4.47µM*	-56.1%[10 µM]	-1.2%	-7.5%	13.2%
CC(C)CCC[C@@H](C)[C@H]1CC[C@H]2[C@@H]3CC=C4CC(O)CC[C@]4(C)[C@H]3CC[C@]12C (stereo partly drawn)	-7.4%	nt	nt	nt	nt	nt
CCN(CC)S(=O)(=O)c1cccc(-c2nnc(SCC(N)=O)n2CCc2ccccc2)c1	-6.1%	?	-5.3%[10 µM]	4.5%	-5.3%	8.8%
CCOc1ccc(N2C(=O)C3C4C=CC(CC4)C3C2=O)c([N+](=O)[O-])c1 (stereo not drawn)	-5.4%	28.2µM*	-17.8%	-12.9%	-21.2%	-0.7%
CN(C)c1ccc(C(O)P(=O)(OCc2ccccc2)c2ccc(N(C)C)cc2)cc1 (stereo not drawn)	-16.0%	nt	34.4%[10 µM]	-16.7%	nt	20.5%[9.22 µM]
